Bioassay records as filed in PubChem BioAssay.
CYP2C19 activ: cytochrome P450 2C19 (human) activation. 96,000 tested, under 10 active. P33261. AID 1025. activation factor at 5 µM. recombinant CYP2C19, luciferin-H EGE luminescence; stronger effect = higher value; 0 = fully inhibited enzyme, 1 = untreated enzyme;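 active = activation factor of at least 2 at 5 µM in the primary screen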;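 also: 0 = wells with 2.5 mM tranylcypromine and 1 = vehicle-only wells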
EphB4 ephrin blk: blocks human EphB4 binding to ephrin-B2; P54760; EphB4 LBD / TNYL-RAW-Alexa532 peptide, fluorescence polarization; inhibition, % at 7 µM; 0.15% of 97,000 active;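 active = inhibition above the screen-wide mean inhibition plus 3 SD, cut at about 15% in these data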;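 also: 0% = DMSO wells and 100% = excess unlabeled TNYL-RAW peptide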
CYP2C9 inhib: blocks human cytochrome P450 2C9 | CYP2C9 Supersomes, luciferin-H conversion, luminescence | inhibition, % at 5 µM | 20% of 96,000 active;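 active = blocking of liver enzyme CYP2C9 beyond about 50% at 5 µM, limit read from the data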
Target sequence (P11712 whole entry, looked up): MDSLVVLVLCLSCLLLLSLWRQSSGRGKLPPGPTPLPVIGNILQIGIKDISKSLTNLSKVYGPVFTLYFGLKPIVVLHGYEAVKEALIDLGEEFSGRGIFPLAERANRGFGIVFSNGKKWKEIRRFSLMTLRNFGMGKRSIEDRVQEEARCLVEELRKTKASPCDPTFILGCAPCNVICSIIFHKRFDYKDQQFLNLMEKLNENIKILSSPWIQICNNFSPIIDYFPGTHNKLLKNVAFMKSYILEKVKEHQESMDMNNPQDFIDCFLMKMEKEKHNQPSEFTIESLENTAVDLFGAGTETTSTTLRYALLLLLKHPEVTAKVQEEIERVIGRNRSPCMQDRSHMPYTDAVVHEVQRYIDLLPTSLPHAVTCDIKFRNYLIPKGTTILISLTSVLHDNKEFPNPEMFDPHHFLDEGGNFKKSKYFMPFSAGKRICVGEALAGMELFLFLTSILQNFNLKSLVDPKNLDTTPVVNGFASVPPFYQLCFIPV
CYP2C9 activ: CYP2C9 (human) activation. recombinant CYP2C9, luciferin-H conversion, luminescence; stronger effect = higher value; factor 1 = untreated enzyme, 0 = blocked. activation factor at 5 µM. 1.4% of 96,000 active. AID 1024;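 active = activation factor of 2 or more for CYP2C9 at a 5 µM dose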;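 also: 0 = sulfaphenazole-blocked wells and 1 = vehicle-only wells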
CYP2C19 inhib: inhibitors of human CYP2C19. CYP2C19 Supersomes, luciferin-H EGE luminescence, 30 min. inhibition, % at 5 µM. 21% of 96,000 active. P33261;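 active = CYP2C19 inhibition above a set limit at 5 µM in the primary screen, cut at about 50% in these data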;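 also: plate controls were negative control wells for no effect and 2.5 mM tranylcypromine positive control for full effect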
* marks the source's active call; other numbers are inactive results; nt = no result shown. The list is not random: actives were taken first. Their share in the collection is about 27%.

SMILES	CYP2C19 activ	EphB4 ephrin blk	CYP2C9 inhib	CYP2C9 activ	CYP2C19 inhib
O=C(C1CC(c2ccc(F)cc2)=NO1)N1CCC2(CC1)OCCO2 (configuration not stated)	0.1	3	-8	1.1	94*
O=c1[nH]c(=O)n(Cc2ccc(F)cc2)c(O)c1C=NCC1CCCO1 (configuration not stated)	1.1	3	-12	1.1	-10
CC(=O)c1cccc(OCC(O)CN2CC=C(c3ccccc3)CC2)c1 (configuration not stated)	0.4	-2	51*	0.5	55*
O=c1cccc2n1CC1CC2CN(S(=O)(=O)c2ccccc2)C1 (configuration not stated)	1	-1	-8	1.1	-3
CN1CCN(c2ncnc3ccc(Br)cc23)CC1	1	-4	-8	1.1	1
COc1cc2[nH]c(=O)n(-c3ccc(C)cc3)c(=O)c2cc1OC	1	6	11	0.9	-3
CCCCn1c(=O)c(C(=O)NCc2ccncc2)c(O)c2ccccc21	0.1	4	100*	0	92*
Oc1ccc(C2NCc3ccccc3-n3cccc32)cc1Cl (configuration not stated)	0	2	89*	0.1	98*
CC(=O)Nc1ccccc1C(=O)OCc1ccc(C(=O)c2ccccc2)cc1	0.6	-4	72*	0.3	38
CC(C)(C)n1c(O)c(C=Nc2ccc3c(c2)CCC3)c(=O)[nH]c1=O	0.6	2	74*	0.3	38
CC(=O)c1ccc2c(c1)C1C(Cl)C(Sc3ccccc3[N+](=O)[O-])CC1C(c1ccccc1[N+](=O)[O-])N2 (configuration not stated)	nt	-2	nt	nt	nt
O=P(C(c1c[nH]c2ccccc12)N1CCOCC1)(N1CCOCC1)N1CCOCC1 (configuration not stated)	1.1	14	75*	0.2	-10
CCCCCCCSc1cc(OC)c(CCN(C)C)cc1OC	0.3	5	-1	1	67*
COC(=O)C(O)(c1ccc(NC(=S)NC(=O)c2ccccc2)cc1)C(F)(F)F (configuration not stated)	0.9	-4	50*	0.5	9
COc1ccc(C2SCC(=O)Nc3c2c(C)nn3C2CCOC(C)(C)C2)cc1OC (configuration not stated)	1	5	21	0.8	4
N#Cc1ccccc1Cn1cc(C(=O)c2cccs2)c2ccccc21	0.5	5	89*	0.1	54*
Cc1ccc2c(c1)N(CCC(=O)N1CCC3(CC1)OCCO3)C(=O)CO2	0	-11	-77	1.8	95*
COc1ccc2c(c1)CC1(CN2C)C(=O)NC(=O)N(c2ccc(C)cc2)C1=O (configuration not stated)	0.9	-9	62*	0.4	14
Cc1ccc(CS(=O)(=O)CCC(=O)N2CCC3(CC2)OCCO3)cc1	1.2	-5	-17	1.2	-18
O=C(Cc1ccccc1)N1CCN(Cc2cccnc2)CC1	0.2	9	-1	1	76*
Cc1nn(-c2ccccc2)c(Cl)c1C1C(C#N)=C(N)Oc2c1c(=O)oc1ccccc21 (configuration not stated)	0.6	2	99*	0	45
CCC(=O)c1c(O)n(C2CCCCCC2)c(=O)[nH]c1=O	0.8	3	20	0.8	18
CC(N)Cc1ccccc1Sc1ccc(O)cc1 (configuration not stated)	0.9	0	12	0.9	8
O=C1NC(=O)C(Cc2cccs2)C(=O)N1	1.2	-1	-18	1.2	-24
CCN(c1ccc(C(O)(C(=O)OC)C(F)(F)F)cc1)S(=O)(=O)c1ccc(C)cc1 (configuration not stated)	0.5	2	45	0.6	49
SMILES	CYP2C19 activ	EphB4 ephrin blk	CYP2C9 inhib	CYP2C9 activ	CYP2C19 inhib
CCOC(=O)N(C)c1ccc(C(O)(C(=O)OC)C(F)(F)F)cc1 (configuration not stated)	nt	9	nt	nt	nt
Cn1c(O)c(C=NCCCN2CCCC2=O)c(=O)n(C)c1=O	0.9	-6	4	1	9
O=C1CCCN1C(=O)c1cncc(Br)c1	0.6	0	37	0.6	37
CCN(CC)CCCN=C(C)c1c(O)n(C2CCCCC2)c(=O)[nH]c1=O	0.5	1	15	0.9	50
Cn1c(N2CCNCC2)nc2ccccc21	1.1	4	10	0.9	-9
C=Cn1ccnc1P(=S)(c1nccn1C=C)C1CCCCC1	0.3	4	15	0.9	70*
CCOC(=O)C(O)(c1ccc(N(CC)S(=O)(=O)c2ccc(C)cc2)cc1)C(F)(F)F (configuration not stated)	0.6	4	69*	0.3	44
CC(=NCc1cccnc1)c1c(O)n(-c2ccc(C)cc2)c(=O)[nH]c1=O	0.8	2	13	0.9	22
